# Cycloheximide cs – Cycloheximide Counterscreen for Small Molecule Inhibitors of Shiga Toxin | cell reporter, cycloheximide protein synthesis inhibition counterscreen | max response, % | 12% of 300,000 active; in the data active = max response mostly above about 13%, no sharp cut-off; inactive = mostly below about 14%; note: read at 38.3 µM for the half of the compounds with a filed dose; 0% is about no effect
# HCV inh – qHTS Assay for Inhibitors of Hepatitis C Virus (HCV); Huh7.5.1 HCVcc-Cre infection, luciferase reporter, 44 h; Potency, µM (titrated, usually from 41.8 µM), inactives show at the highest dose activity change, negative = inhibition, most hits filed as inhibitors; 3.4% of 340,000 active; note: potency is the fitted concentration of half-maximal effect; % is set by controls: 0 for no effect and ±100 for the full control effect
#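 HCVcc-Cre virus at an moi near 0.5 was added right after compound to cells cultured 4 h from seeding (1,000 cells/well). Luciferase activity was determined 44 h later, 15 min after substrate addition at RT.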
# Pf growth 96h – Primary qHTS for delayed death inhibitors of the malarial parasite plastid, 96 hour incubation. Potency, µM (titrated, usually from 28.7 µM), inactives show at the highest dose activity change, negative = inhibition, hits mostly inhibitors. P. falciparum luciferase reporter growth, 96 h. 6.9% of 320,000 active; note: potency is the fitted concentration of half-maximal effect; % is set by controls: 0 for no effect and ±100 for the full control effect
#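 P. falciparum expressing integrated firefly luciferase, in erythrocytes at 2% hematocrit, 0.05% parasitemia, incubated with compounds 96 h at 37 C, 5% CO2. Growth inhibition read as loss of luminescence; two-generation exposure targets delayed-death apicoplast inhibitors.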
# HCMV inh – qHTS Assay for inhibitors of the human cytomegalovirus (HCMV); HFF cells, HCMV-luciferase reporter, 72 h; stronger effect = lower value; activity change, negative = inhibition, % at 57.5 µM; 4.5% of 410,000 active; AID 1259415, 2018; in the data active = activity change below about -60%; inconclusive = no clear call, values can overlap the other calls; inactive = above about -39%; note: % is set by controls: 0 for no effect and ±100 for the full control effect
#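 HFF cells seeded 16 h at 37C, treated with compounds, infected with luciferase-reporter HCMV at MOI 1 PFU/cell; luciferase read at 72 h post infection, normalized to buffer-only and Salinomycin controls.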
# Pf growth 48h – Primary qHTS for delayed death inhibitors of the malarial parasite plastid, 48 hour incubation. P. falciparum luciferase growth in erythrocytes, 48 h. Potency, µM (top dose mostly 28.7 µM), for inactives: at the highest dose activity change, negative = inhibition, hits mostly inhibitors. 5.9% of 310,000 active; note: potency is the fitted concentration of half-maximal effect; % is set by controls: 0 for no effect and ±100 for the full control effect
#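 Erythrocytes infected with P. falciparum carrying an integrated firefly luciferase reporter (2% hematocrit, 0.1% parasitemia final) were exposed to compounds in RPMI 1640 with 0.5% Albumax at 37 C, 5% CO2. Growth inhibition was scored as reduced luminescence.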
# Shiga inhibitor – A qHTS for Small Molecule Inhibitors of Shiga Toxin. Vero cells, Shiga toxin protein synthesis inhibition reporter. inhibition, % at 38.7 µM. 9.2% of 290,000 active; in the data active = inhibition mostly above about 28%, no sharp cut-off; inactive = mostly below about 43%; note: 0% is about no effect
# Starred values were filed as active, the others as inactive; ? = inconclusive; . = not tested or not shown; + = active, no number; [ ] = remark or other dose. A selection: hits, their analogues and other compounds. The true share with any hit is near 21%. Unless noted, calls come from the whole dose curve; as a rule, active = well fitted inhibition curve with a large enough effect; inconclusive = small, poorly fitted or top-dose-only effect, or another doubt; inactive = no such curve, though single readings can be large or run the other way.
SMILES,Cycloheximide cs,HCV inh,Pf growth 96h,HCMV inh,Pf growth 48h,Shiga inhibitor
[O-]/C(=C(\C(=S)Nc1ccc(SC(F)F)cc1)[n+]1ccccc1)c1cc(Cl)ccc1Cl,20.1,?,-11.4%,-61.3*,-13.9%,40.0
CC(C(=O)Nc1ccc(S(=O)(=O)N2CCCC2)cc1)N1CCc2ccccc2C1 (configuration not stated),.,?,?,-23.9,11.7µM*,.
Cc1cccn2c(=O)c3c(nc12)N1CCCCC1C1(C3)C(=O)N(C)C(=O)N(C)C1=O (configuration not stated),1.0,5.4%,2.94µM*,12.7,?,-3.3
CCOc1ccc(CNC(=O)c2cccn2-c2nnc(N3CCCCC3)s2)cc1OC,.,.,.,-23.9,.,.
COc1ccc(CNC(=O)Cn2cccc2C(=O)c2ccccc2)cc1,34.1*,8.6%,7.4%,-0.3,33.8%,40.3*
CCOC(=O)C1CCCN(C(=O)CNC(=O)c2nn(-c3ccc(OC)c(Cl)c3)c(=O)c3ccccc23)C1 (configuration not stated),14.8,-20.5%,?,43.1,?,15.8
CCn1cc(C(=O)N2CCN(c3ccc(OC)cc3)CC2)c(=O)c2cc(S(=O)(=O)N3CCOCC3)ccc21,-5.8,10.6%,1.7%,1.6,4.6%,-8.5
CNC(=O)COC(=O)c1ccccc1C(=O)c1ccc(Cl)c([N+](=O)[O-])c1,33.4*,?,-3.7%,-99.9*,?,41.2
CCOC(=O)CCc1c(C)nc2c(-c3ccccc3)c(C)[nH]n2c1=O,.,.,.,-15.4,.,.
CCc1ccc(S(=O)(=O)c2nnn(-c3cccc(C)c3)c2N)cc1,.,.,.,-39.3,.,.
CCc1cccc(C)c1NC(=O)c1cc2ccccc2o1,.,.,.,-4.0,.,.
Cc1ccc(C(=O)N2CCN(c3ccccc3F)CC2)cc1NC(=O)c1nsc2ccccc12,.,.,.,-1.7,.,.
CN(C)c1ccc(/C=N/NC(=O)c2sccc2-n2cccc2)cc1,38.7*,12.9%,1.3%,23.0,?,98.0*
O=C(N/N=C/c1c(O)n(Cc2ccc(F)cc2)c(=O)[nH]c1=O)c1ccccc1O,8.6,-3.0%,?,63.1,11.6%,50.2
O=C(OC1CCOC1=O)c1ccccc1C(=O)c1ccc(Cl)c([N+](=O)[O-])c1 (configuration not stated),.,11.2µM*,-40.9%,.,?,.
N#Cc1nc(Cc2ccccc2)oc1NCc1ccccc1,27.9*,11.7%,17.3%,-19.3,-6.1%,+
C/C(CC(=O)Nc1ccc(C)c(Cl)c1)=N\NC(=O)Cc1cccs1,17.1*,16.0%,6.8%,-9.3,4.4%,25.8
Cc1cccc2c(=O)c(-c3ccc(Cl)cc3)c(NC(=O)c3ccco3)oc12,15.8*,-6.4%,1.2%,18.4,21.9%,23.7*
O=C(COC(=O)c1ccccc1[N+](=O)[O-])c1ccc(C2CCCCC2)cc1,59.9*,-29.9%,-1.8%,?,18.0%,71.0*
CC(C)C(=O)NC(c1ccc(N(C)C)cc1)c1c(O)ccc2ccccc12 (configuration not stated),0.7,?,?,0.0,?,-5.6
CC(=O)c1ccc(N2CCN(C(=S)NCc3ccco3)CC2)cc1,0.1,-14.4%,13.1µM*,7.8,-3.5%,24.0
CNCCCOc1ccc2c(c1)CCC2,21.3*,-13.6%,10.6%[5.75 µM],-2.6,?,76.5
CC1=CC2=NC(=O)/C(=C\c3ccc(-c4ccc(Cl)cc4)o3)C(=N)N2O1,17.8*,-0.3%,?,?,47.2%,0.2
O=C(Nc1cc2c3c(c1)CC(=O)N3CCC2)c1ccc(Br)o1,.,?,?,5.3,?,.
NC(=O)c1c(NC(=O)c2cnccn2)sc2c1CCCC2,16.4*,-16.0%,63.7%,-8.6,105.5%,32.0
SMILES,Cycloheximide cs,HCV inh,Pf growth 96h,HCMV inh,Pf growth 48h,Shiga inhibitor
NC1=NC(=Nc2ccc(Br)cc2)c2ccccc21,25.8*,?,-7.8%,-61.2*,-1.1%,62.3*
O=C1C=C(c2ccc3c(c2)OCO3)C[C@@H](c2ccc3c(c2)OCO3)C1,.,?,34.6%,2.0,41.5%,.
CC(=O)c1ccc(N2CCN(C(=O)C3CCC3)CC2)cc1,14.4*,8.4%,9.2%,86.2,-13.9%,-5.7
CCn1cc(C(=O)NCCCO)c(=O)c2cc(F)c(N3CCN(C)CC3)cc21,-5.2,6.5%,?,18.6,5.2%,-5.2
Cc1cc2c(Nc3ccc(O)cc3)ncnc2s1,17.7,?,?,-68.9*,-15.3%,43.1
CCNS(=O)(=O)c1ccc(NC(=O)Nc2ccccc2OC)cc1,9.5*,?,10.1%,-21.4,25.6%,4.1
Cc1ccccc1C(=O)c1cccn1CC(=O)NCc1ccc(F)cc1,19.5,-3.3%,3.4%,-5.6,14.2%,21.2
COc1ccccc1CN1CC(C(=O)NCCn2ccc(C)n2)CCC1=O (configuration not stated),6.2,-2.4%,?,8.6,17.3%,2.8
COc1cccc(C2=CC(c3cccc(OC)c3OC)n3nnnc3N2)c1 (configuration not stated),29.6*,?,?,?,46.8%,41.1*
O=C(Nc1cccc(O)c1)c1ccc2c(c1)C(=O)N(Cc1ccco1)C2=O,-1.4,18.2%,9.28µM*,4.2,-5.6%,-4.7
COc1cc(C)nc(NC(=O)NC(=O)c2ccc(C(F)(F)F)cc2)n1,-2.4,-17.5%,49.9%,-34.0,-13.4%,10.6
CCc1ccccc1NC(=O)CN1C(=O)c2ccccc2S1(=O)=O,-1.4,8.0%,-1.1%,61.7,23.5%,-4.0
COc1cc(F)ccc1S(=O)(=O)N1CCN(Cc2ccccc2)CC1,1.2,1.4%,?,-9.0,-10.8%,.
COc1ccc(/C(C#N)=C/c2ccccn2)cc1,59.6*,?,91.9%,22.7,267.1%,110.2*
COCc1cc(C)nc(SCC(=O)Nc2nc(C)cs2)c1C#N,23.8*,-7.4%,?,25.0,40.7%,48.8

# High-throughput results as filed in PubChem.
